From PubChem BioAssay AID485297 (National Center for Advancing Translational Sciences (NCATS), 2010)
In all, about 320,000 compounds went through this assay and about 9,100 (2.8%) were called active. Not shown: some 3% with an inconclusive outcome. Calls follow the shape of the dose curve; as a rule, active = well fitted activation curve with a large enough effect; inconclusive = small, poorly fitted or top-dose-only effect; inactive = no such curve, though single readings can be large or run the other way. Shown is part of a subset that was picked to be rich in actives.

Assay: qHTS Assay for Rab9 Promoter Activators; also: nearly all actives have a fitted effect of over 60% in size
Settings: Huh7 Rab9 promoter-luciferase reporter, luminescence, 24 h; series mostly up to 9.22 µM
From the text: NIH Chemical Genomics Center [NCGC] NIH Molecular Libraries Probe Production centers Network [MLPCN] MLPCN Grant: MH089537-01 Assay Submitter (PI): Yiannis A. Ioannou NCGC Assay Overview: Niemann Pick Type C (NPC) is a rare neurodegenerative lipidosis that is characterized by lipid storage in the endosomal/lysosomal system. Treatment modalities for this devastating disease are currently non-existent due to the severe obstacles associated with accessing the central nervous system with proteins or genes (Ioannou, 2000). We have developed a new paradigm, termed "Orphan Receptor Bypass Therapy" (ORByT), to address these disorders. This paradigm posits the existence of endogenous "suppressor" proteins whose expression can dramatically improve LSD pathogenesis. The goal is the identification/discovery of small chemical compounds that can modulate the expression of these proteins and provide a new treatment modality for these devastating disorders. One such protein whose overexpression reverses aspects of the NPC phenotype is Rab9. We have developed and optimized a cell based luciferase reporter assay in 1536 well format for the identification of up-regulators of the Rab9 promoter.
The Rab9 promoter is cloned in front of the luciferase reporter gene, therefore […] promoter activation results in luciferase expression. Frozen stock of the Rab9 promoter transfected Huh7 cells were obtained from the laboratory of Dr. Yiannis Ioannou (The Mount Sinai School of Medicine, New York, NY). Cells were propagated and maintained at NCGC in medium containing RPMI-1640 supplemented with 10% FBS, 2mM L-glutamine, and 50ug/ml penicillin/streptomycin. Cells were harvested in and plated for assays in OP-MEM I reduced-serum medium supplemented with 10% FBS. The Amplite luciferase reporter gene assay kit was purchased from ABD Bioquest and prepared/stored according to manufacturers recommendations. qHTS Assay Setup: 1.Dispensed 5ul of Huh7 cells stably expressing Rab9-luciferase at a density of 1500 cells per well 1536-well plates. 2.Incubate cells at 37C, 5% CO2, and 95% humidity for 2 hours. 3.Transferred 23nl per well of compound in DMSO solution. 4.Incubated at 37C, 5% CO2, and 95% humidity for 24 hours. 5.Dispensed 3ul per well of Amplite reagent(ABD Bioquest) per well. 6.Incubate at ambient for 10 minutes. 7.Read using the luminescence protocol on the ViewLux plate reader (Perkin Elmer).
Potency is read from the fitted curve at half-maximal effect.

Potency, inactive:
Cc1cc(NS(=O)(=O)c2ccc(NC(=O)c3cccnc3)cc2)nc(C)n1
COc1ccc(N(CC(=O)NCCSCc2cccc(Cl)c2)S(C)(=O)=O)cc1
O=C(CN1CCN(c2ccccc2F)CC1)c1ccc2c(c1)OCO2
COc1cccc(-c2noc(C3CCCN(C(=O)c4ccc(F)cc4)C3)n2)c1 (configuration not stated)
CC(=O)Nc1ccc(S(=O)(=O)Nc2ccc(N3CCOCC3)c(F)c2)cc1
CC(=NCc1ccco1)C1=C(O)c2ccccc2C1=O
O=C(/C=C/c1ccco1)NC(=S)Nc1ccccc1Br
O=C(Nc1ccc(Cl)cc1)OCc1cc(-c2ccccc2)on1
NC(=O)c1cc2ccccc2o/c1=N/NC(=O)c1cccc(F)c1
Fc1ccccc1/C=N/n1c(-c2cccnc2)n[nH]c1=S
COc1ccc(CNC(=O)c2cc(=O)c3c(C)cc(C)cc3o2)cc1
Cc1ccc(OCC(=O)Nc2nnc(-c3ccco3)s2)cc1
Cc1ccc(C(=O)Cn2cccn2)cc1
CCOC(=O)c1c(NC(=S)NC(=O)/C=C/c2cccs2)sc(C)c1C
Cc1cc(C(=O)Nc2ccc(C)c(S(=O)(=O)N3CCOCC3)c2)c2ccccc2n1
CCCn1c(CCNc2nc(-c3ccc(OC)cc3)cs2)nc2ccccc21
COc1ccccc1-c1nnc(SCC(=O)N2CC(C)CC(C)C2)o1 (configuration not stated)
O=C(OCC(=O)N1CCCC1)c1ccc(Cl)nc1
CCCCN(C(=O)c1ccc(S(=O)(=O)N2CCOCC2)cc1)C1CCS(=O)(=O)C1 (configuration not stated)
N#CCC(=O)Nc1ccc(C(=O)OCC(=O)Nc2sc3c(c2C#N)CCCC3)cc1
Cc1occc1C(=O)Nc1nnc(-c2ccncc2)s1
COc1ccc(S(=O)(=O)N2CCC(C(=O)OCC(=O)c3ccccc3)CC2)cc1[N+](=O)[O-]
C=CCn1c(=O)c(C(=O)Nc2ncccc2O)c(O)c2ccccc21
O=C(Nc1cccc(S(=O)(=O)Nc2ccc(Cl)cc2)c1)c1ccc2c(c1)OCCO2
Cc1csc(SCC(=O)N(c2ccccc2)C(C)C)n1
CCN(c1cccc(C)c1)S(=O)(=O)c1ccc(-c2coc(C)n2)cc1
O=C(CN1C(=O)c2ccccc2S1(=O)=O)N1CCc2ccccc21
COc1ccc(OC)c(S(=O)(=O)Nc2c(C)nn(C)c2C)c1
Cc1ccc(NC(=O)CCNC(=O)c2ccc([N+](=O)[O-])cc2)cc1S(=O)(=O)N1CCOCC1
CCOC(=O)c1sc(=NC(=O)c2ccc(Br)cc2)n(C)c1C
CCOc1ccc(S(=O)(=O)N2CCCCC2)cc1NC(=O)CN1CCCC1c1cccs1 (configuration not stated)
O=C(COC(=O)c1cccc(Cl)c1)NC1CCCCCCC1
CN(C(=O)CC1C(=O)NCCN1Cc1ccc2ccccc2c1)C1CCOCC1 (configuration not stated)
O=C(CNS(=O)(=O)c1ccc2c(c1)OCCCO2)N1CCN(c2ccc(F)cc2)CC1
O=C(/C=C/c1cccc([N+](=O)[O-])c1)OCC(=O)N1CCOCC1
CC(C)(C)OC(=O)NCCCCCNC(=O)c1[nH]cnc1C(=O)Nc1nccs1
Nc1c(N(Cc2ccco2)C(=O)c2cccc(F)c2)c(=O)[nH]c(=O)n1Cc1ccccc1
O=C(Nc1nnc(CCN2CCCCC2)s1)c1cccc(Cl)c1
CCCCN(CC)C(=O)c1ccccc1Oc1ccccc1
CC1CCCC(C)N1C(=O)COC(=O)COc1ccccc1C#N (configuration not stated)
Cc1ccc(S(=O)(=O)NCC(=O)Nc2ccc3c(c2)OCCO3)cc1
CN(C)S(=O)(=O)c1cccc(NC(=O)COc2ccc3ccccc3c2)c1
Cc1ccc(NC(=O)CN(C)S(=O)(=O)c2cnc[nH]2)cc1C
CC(C)CC(=O)NC(=S)NCc1ccccc1
Cc1ccccc1NC(=O)Cc1nc(COC(=O)c2cccnc2Cl)cs1
C/C(=N\NC(=O)C(N)=O)c1ccc2c(c1)OCCO2
Cc1ccc(NC(=O)CN(C)C(=O)c2cccc(S(=O)(=O)N3CCCC3)c2)cc1
CC(C)(C)n1ncc2c(=O)n(Cc3c(Cl)cccc3Br)cnc21
CSc1ncccc1C(=O)Nc1ccc2c(c1)OCO2
CC(=O)c1sc(NC(=O)CCCOc2ccccc2C)nc1C
CN(c1ccccc1)S(=O)(=O)c1ccc(C(=O)NCCc2ccccc2)cc1
CCCOC(=O)Nc1ccccc1C(N)=O
O=C(NC1CCCC1)c1ccc(Br)s1
Cc1ccc(O)c(NC(=O)c2cc(-c3ccco3)on2)c1
Cc1sc2ncnc(N3CCC(C(=O)Nc4ccc(F)cc4Cl)CC3)c2c1C
COc1ccccc1N1CCN(C(=O)C(=O)N/N=C/c2ccccc2F)CC1
COc1cc(F)c(C2=CC(=O)CC(C)(C)C2)cc1F

Potency, active:
O=C(/C=C/c1ccco1)Nc1ccc(Oc2ccccc2)cc1 3980 nM
CC(C)Nc1ccc(-n2nc3ccccc3[n+]2[O-])cc1 501 nM
C=CCNC(=O)c1ccc2c3n(nc2c1)-c1ccc(C)cc1CO3 891 nM
CCCCc1ccc(NC(=S)N2CCCC(CO)C2)cc1 (configuration not stated) 2820 nM
Cc1ccc(-n2nc3cc(C)c(NC(=O)c4cccnc4)cc3n2)cc1 3550 nM
O=C(Nc1ccc2c(c1)CCC2)c1ccc(Br)s1 1120 nM
O=C(Nc1ccn(Cc2ccccc2)n1)c1cccc(F)c1 1410 nM
CC(C)C(=O)Nc1cccc(C(=O)Nc2ccc3c(c2)OCO3)c1 1120 nM
CC(=O)Nc1cccc(-c2cnc3ccccc3n2)c1 3980 nM
CN(C)c1ccc(-c2nnc(-c3cccnc3)o2)cc1 1580 nM
COc1cccc(C(=O)Nc2ccc(N3CCCC3)cc2)c1 1120 nM
CC(=O)Nc1cccc(C(=O)OCC(=O)c2ccc3c(c2)OCO3)c1 89.1 nM
COc1cccc2cc(C(N)=O)/c(=N\NC(=O)c3ccccc3)oc12 3550 nM
Cc1ccc(-n2c(C)cc(/C=C(\C#N)C(=O)NCC3CCCO3)c2C)cc1 (configuration not stated) 3980 nM
COc1ccc(C(=O)/C=C/Nc2ccccn2)cc1 100 nM
